# Assay results as given in article PMC5540273 (PLoS ONE, 2017).
# Values joined by “and” are separate entries in the source; they are usually repeats but may differ in a detail not shown here. Equal entries are not always repeated. Where two headings read alike, the source gives them in different places.
# Experiments:
# ACVR2A = conditions: concentration: 1 μM, replicates: in singlicate, n = 1
# ACVR2B = conditions: concentration: 1 μM, replicates: in singlicate, n = 1
# ACVRL1 = conditions: concentration: 1 μM, replicates: in singlicate, n = 1
# ADCK3 = tested on: T1, ADCK3; conditions: concentration: 1 μM, replicates: in singlicate, n = 1
# T1 construct: gene CABC1
# ADCK4 = conditions: concentration: 1 μM, replicates: in singlicate, n = 1
# AKT1 = conditions: concentration: 1 μM, replicates: in singlicate, n = 1
# AKT2 = conditions: concentration: 1 μM, replicates: in singlicate, n = 1
# AKT3 = conditions: concentration: 1 μM, replicates: in singlicate, n = 1
# ALK = conditions: concentration: 1 μM, replicates: in singlicate, n = 1
# AMPK-alpha1 = tested on: T2, AMPK-alpha1; conditions: concentration: 1 μM, replicates: in singlicate; n = 1
# T2 construct: gene PRKAA1
# AMPK-alpha2 = tested on: T3, AMPK-alpha2; conditions: concentration: 1 μM, replicates: in singlicate, n = 1
# T3 construct: gene PRKAA2
# ANKK1 = conditions: concentration: 1 μM, replicates: in singlicate, n = 1
# ARK5 = tested on: T4, ARK5; conditions: concentration: 1 μM, replicates: in singlicate, n = 1
# T4 construct: gene NUAK1
# ASK1 = tested on: T5, ASK1; conditions: concentration: 1 μM, replicates: in singlicate, n = 1
# T5 construct: gene MAP3K5
# ASK2 = tested on: T6, ASK2; conditions: concentration: 1 μM, replicates: in singlicate, n = 1
# T6 construct: gene MAP3K6
# AURKA = conditions: concentration: 1 μM, replicates: in singlicate, n = 1
# AURKB = conditions: concentration: 1 μM, replicates: in singlicate, n = 1
# AURKC = conditions: concentration: 1 μM, replicates: in singlicate, n = 1
# AXL = conditions: concentration: 1 μM, replicates: in singlicate, n = 1
# BIKE = tested on: T7, BIKE; conditions: concentration: 1 μM, replicates: in singlicate, n = 1
# T7 construct: gene BMP2K
# 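Also: KINOMEscan kinase panel screen.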
structure (smiles),measurement,setting,value
O=C(NCCNc1ccnc(Nc2ccc(F)cc2)n1)Nc1ccccc1F [GSK1379880],%Inh,ACVR2A,0%
same,%Inh,ACVR2B,0%
same,%Inh,ACVRL1,0%
same,%Inh,ADCK3,0%
same,%Inh,ADCK4,19%
same,%Inh,AKT1,0%
same,%Inh,AKT2,0%
same,%Inh,AKT3,0%
same,%Inh,ALK,25%
same,%Inh,AMPK-alpha1,0%
same,%Inh,AMPK-alpha2,0%
same,%Inh,ANKK1,0%
same,%Inh,ARK5,21%
same,%Inh,ASK1,1%
same,%Inh,ASK2,0%
same,%Inh,AURKA,11%
same,%Inh,AURKB,32%
same,%Inh,AURKC,6%
same,%Inh,AXL,0%
same,%Inh,BIKE,0%
Nc1nc(-c2ccc3c(N)n[nH]c3c2)cc(N2CCCC2)n1 [GSK2227430],%Inh,ACVR2A,0%
same,%Inh,ACVR2B,0%
same,%Inh,ACVRL1,0%
same,%Inh,ADCK3,0%
same,%Inh,ADCK4,2%
same,%Inh,AKT1,0%
same,%Inh,AKT2,3%
same,%Inh,AKT3,0%
same,%Inh,ALK,4%
same,%Inh,AMPK-alpha1,0%
same,%Inh,AMPK-alpha2,0%
same,%Inh,ANKK1,4%
same,%Inh,ARK5,17%
same,%Inh,ASK1,0%
same,%Inh,ASK2,0%
same,%Inh,AURKA,0%
same,%Inh,AURKB,0%
same,%Inh,AURKC,37%
same,%Inh,AXL,0%
same,%Inh,BIKE,33%
COc1cc2ncn(-c3cc(OCc4sccc4Cl)c(C(N)=O)s3)c2cc1OC [GSK448459],%Inh,ACVR2A,0%
same,%Inh,ACVR2B,0%
same,%Inh,ACVRL1,0%
same,%Inh,ADCK3,0%
same,%Inh,ADCK4,39%
same,%Inh,AKT1,0%
same,%Inh,AKT2,1%
same,%Inh,AKT3,0%
same,%Inh,ALK,21%
same,%Inh,AMPK-alpha1,0%
same,%Inh,AMPK-alpha2,0%
same,%Inh,ANKK1,0%
same,%Inh,ARK5,15%
same,%Inh,ASK1,0%
same,%Inh,ASK2,0%
same,%Inh,AURKA,0%
same,%Inh,AURKB,12%
same,%Inh,AURKC,41%
same,%Inh,AXL,10%
same,%Inh,BIKE,90%
COc1ccc(Nc2ncc(C#N)c(Nc3ccccc3C(N)=O)n2)cc1N1CCN(C)CC1.Cl [GSK1558669],%Inh,ACVR2A,0%
same,%Inh,ACVR2B,0%
same,%Inh,ACVRL1,0%
same,%Inh,ADCK3,0%
same,%Inh,ADCK4,52%
same,%Inh,AKT1,8%
same,%Inh,AKT2,63%
same,%Inh,AKT3,0%
same,%Inh,ALK,95.7%
same,%Inh,AMPK-alpha1,97.3%
same,%Inh,AMPK-alpha2,99.8%
same,%Inh,ANKK1,52%
same,%Inh,ARK5,100%
same,%Inh,ASK1,0%
same,%Inh,ASK2,22%
same,%Inh,AURKA,99.9%
same,%Inh,AURKB,99.9%
same,%Inh,AURKC,100%
same,%Inh,AXL,98.9%
same,%Inh,BIKE,100%
Cc1ccc(NC(=O)c2ccnc(N3CCN(C)CC3)c2)cc1-c1ccc(C(=O)NCC2CC2)cc1 [GW775604],%Inh,ACVR2A,16%
same,%Inh,ACVR2B,0%
same,%Inh,ACVRL1,0%
same,%Inh,ADCK3,1%
same,%Inh,ADCK4,0%
same,%Inh,AKT1,0%
same,%Inh,AKT2,0%
same,%Inh,AKT3,6%
same,%Inh,ALK,0%
same,%Inh,AMPK-alpha1,0%
same,%Inh,AMPK-alpha2,0%
same,%Inh,ANKK1,0%
same,%Inh,ARK5,0%
same,%Inh,ASK1,0%
same,%Inh,ASK2,0%
same,%Inh,AURKA,0%
same,%Inh,AURKB,2%
same,%Inh,AURKC,0%
same,%Inh,AXL,0%
same,%Inh,BIKE,0%
O=C(NCCCN1CCOCC1)c1cccc(Nc2nccc(Nc3ccc(Oc4ccccc4)cc3)n2)c1 [GW663929],%Inh,ACVR2A,0%
same,%Inh,ACVR2B,5%
same,%Inh,ACVRL1,0%
same,%Inh,ADCK3,15%
same,%Inh,ADCK4,36%
same,%Inh,AKT1,0%
same,%Inh,AKT2,11%
same,%Inh,AKT3,0%
same,%Inh,ALK,7%
same,%Inh,AMPK-alpha1,0%
same,%Inh,AMPK-alpha2,0%
same,%Inh,ANKK1,20%
same,%Inh,ARK5,29%
same,%Inh,ASK1,3%
same,%Inh,ASK2,0%
same,%Inh,AURKA,36%
same,%Inh,AURKB,11%
same,%Inh,AURKC,14%
same,%Inh,AXL,11%
same,%Inh,BIKE,27%
NS(=O)(=O)CCc1cccc(Nc2nccc(-c3c(-c4cccc(NC(=O)c5c(F)cccc5F)c4)nn4ccccc34)n2)c1 [GSK336735],%Inh,ACVR2A,0%
same,%Inh,ACVR2B,37%
same,%Inh,ACVRL1,0%
same,%Inh,ADCK3,9%
same,%Inh,ADCK4,42%
same,%Inh,AKT1,0%
same,%Inh,AKT2,16%
same,%Inh,AKT3,0%
same,%Inh,ALK,24%
same,%Inh,AMPK-alpha1,20%
same,%Inh,AMPK-alpha2,33%
same,%Inh,ANKK1,83%
same,%Inh,ARK5,84%
same,%Inh,ASK1,2%
same,%Inh,ASK2,0%
same,%Inh,AURKA,93.5%
same,%Inh,AURKB,81%
same,%Inh,AURKC,72%
same,%Inh,AXL,90.5%
same,%Inh,BIKE,27%
CC(C)(CN)c1nc(-c2ccc(Cl)c(O)c2)c(-c2ccncc2)[nH]1.O=C(O)C(F)(F)F [SB-477794],%Inh,ACVR2A; 1 µM,1% and 25%
same,%Inh,ACVR2B; 1 µM,91.9% and 91%
same,%Inh,ACVRL1; 1 µM,61% and 67%
same,%Inh,ADCK3; 1 µM,7% and 17%
same,%Inh,ADCK4; 1 µM,54% and 35%
same,%Inh,AKT1; 1 µM,5% and 25%
same,%Inh,AKT2; 1 µM,21% and 8%
same,%Inh,AKT3; 1 µM,34% and 100%
same,%Inh,ALK; 1 µM,34% and 16%
same,%Inh,AMPK-alpha1,0%
same,%Inh,AMPK-alpha2; 1 µM,15% and 13%
same,%Inh,ANKK1; 1 µM,0% and 1%
same,%Inh,ARK5; 1 µM,19% and 0%
same,%Inh,ASK1; 1 µM,19% and 0%
same,%Inh,ASK2; 1 µM,1% and 3%
same,%Inh,AURKA; 1 µM,8% and 0%
same,%Inh,AURKB; 1 µM,31% and 15%
same,%Inh,AURKC; 1 µM,0% and 30%
same,%Inh,AXL; 1 µM,5% and 13%
same,%Inh,BIKE; 1 µM,0% and 21%
Cc1c2ccc(N(C)c3ccnc(Nc4cccc(S(N)(=O)=O)c4)n3)cc2nn1Cc1ccccc1.Cl.Cl [GW787226],%Inh,ACVR2A,0%
same,%Inh,ACVR2B,0%
same,%Inh,ACVRL1,12%
same,%Inh,ADCK3,0%
same,%Inh,ADCK4,0%
same,%Inh,AKT1,0%
same,%Inh,AKT2,0%
same,%Inh,AKT3,0%
same,%Inh,ALK,0%
same,%Inh,AMPK-alpha1,17%
same,%Inh,AMPK-alpha2,0%
same,%Inh,ANKK1,0%
same,%Inh,ARK5,0%
same,%Inh,ASK1,0%
same,%Inh,ASK2,0%
same,%Inh,AURKA,29%
same,%Inh,AURKB,54%
same,%Inh,AURKC,38%
same,%Inh,AXL,73%
same,%Inh,BIKE,0%
COc1cc(Nc2nccc(N3CCC(NC(=O)c4cccc(NC(C)=O)c4)C3)n2)cc(OC)c1OC (stereo not shown) [GSK1379754],%Inh,ACVR2A,17%
same,%Inh,ACVR2B,18%
same,%Inh,ACVRL1,0%
same,%Inh,ADCK3,10%
same,%Inh,ADCK4,36%
same,%Inh,AKT1,0%
same,%Inh,AKT2,0%
same,%Inh,AKT3,0%
same,%Inh,ALK,29%
same,%Inh,AMPK-alpha1,8%
same,%Inh,AMPK-alpha2,12%
same,%Inh,ANKK1,34%
same,%Inh,ARK5,31%
same,%Inh,ASK1,0%
same,%Inh,ASK2,0%
same,%Inh,AURKA,97.6%
same,%Inh,AURKB,0%
same,%Inh,AURKC,88%
same,%Inh,AXL,36%
same,%Inh,BIKE,86%
c1ccc(-c2n[nH]cc2-c2ccnc3ccccc23)nc1 [GW271431],%Inh,ACVR2A,2%
same,%Inh,ACVR2B,75%
same,%Inh,ACVRL1,0%
same,%Inh,ADCK3,20%
same,%Inh,ADCK4,24%
same,%Inh,AKT1,0%
same,%Inh,AKT2,2%
same,%Inh,AKT3,0%
same,%Inh,ALK,19%
same,%Inh,AMPK-alpha1,19%
same,%Inh,AMPK-alpha2,11%
same,%Inh,ANKK1,22%
same,%Inh,ARK5,5%
same,%Inh,ASK1,0%
same,%Inh,ASK2,0%
same,%Inh,AURKA,12%
same,%Inh,AURKB,20%
same,%Inh,AURKC,10%
same,%Inh,AXL,11%
same,%Inh,BIKE,24%
